From PubChem BioAssay AID1159580 (chemical genetic matrix, 2015)
The campaign covered roughly 5,500 compounds. About 2,000 (36%) were called active. Inconclusive results (about 18%) are left out. Cut-off read from the data, not from the text of the source: active = normalized growth mostly below about 0.91 (no sharp cut-off); inconclusive = no clear call, values can overlap the other calls; inactive = mostly above about 0.92. This is one part of the list.

Experiment: chemical genetic growth profiling, strain panel (AID 1159580);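 note: tested at 20 µM; growth read once vehicle control cultures reached saturation at 30 °C; 1 = growth at the plate median or of vehicle wells; lower values mean less growth of the strain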
Details: growth OD

Measured: normalized growth

COC1=CC(=O)OC(CCc2ccc(OC)c(OC)c2)C1 (stereo unspecified)
inactive: S. cerevisiae deletion strains, locus YAL013W, strain DEP1, hits give low values 0.988 | S. cerevisiae deletion strains, locus YBR021W, strain FUR4, hits give low values 0.991 | S. cerevisiae deletion strains, locus YBR229C, strain ROT2, hits give low values 1.01 | S. cerevisiae deletion strains, locus YCL029C, strain bik1, hits give low values 1.03 | S. cerevisiae deletion strains, locus YDL035C, strain GPR1, hits give low values 1.01 | S. cerevisiae deletion strains, locus YDL074C, strain BRE1, hits give low values 1.02 | S. cerevisiae deletion strains, locus YDL101C, strain DUN1, hits give low values 1.01 | S. cerevisiae deletion strains, locus YDL134C, strain PPH21, hits give low values 1 | S. cerevisiae deletion strains, locus YDL185W, strain tfp1, hits give low values 1.02 | S. cerevisiae deletion strains, locus YDL192W, strain arf1, hits give low values 1.02 | S. cerevisiae deletion strains, locus YDR101C, strain arx1, hits give low values 1.01 | S. cerevisiae deletion strains, locus YDR150W, strain NUM1, hits give low values 1.01 | S. cerevisiae deletion strains, locus YDR162C, strain NBP2, hits give low values 1.01 | S. cerevisiae deletion strains, locus YDR318W, strain mcm21, hits give low values 1.01 | S. cerevisiae deletion strains, locus YDR388W, hits give low values 1.01 | S. cerevisiae deletion strains, locus YDR502C, strain sam2, hits give low values 1.01 | S. cerevisiae deletion strains, locus YEL061C, strain CIN8, hits give low values 1.01 | S. cerevisiae deletion strains, locus YER110C, hits give low values 1.02 | S. cerevisiae deletion strains, locus YER155C, strain BEM2, hits give low values 1.01 | S. cerevisiae deletion strains, locus YER167W, strain BCK2, hits give low values 1.02 | S. cerevisiae deletion strains, locus YGL078C, strain dbp3, hits give low values 1.02 | S. cerevisiae deletion strains, locus YGL086W, strain mad1, hits give low values 1.02 | S. cerevisiae deletion strains, locus YGL248W, strain PDE1, hits give low values 1.01 | S. cerevisiae deletion strains, locus YGR078C, strain PAC10, hits give low values 1.01 | S. cerevisiae deletion strains, locus YGR135W, strain pre9, hits give low values 1.01 | S. cerevisiae deletion strains, locus YGR229C, strain SMI1, hits give low values 1 | S. cerevisiae deletion strains, locus YGR252W, strain gcn5, hits give low values 1 | S. cerevisiae deletion strains, locus YHR030C, strain SLT2, hits give low values 1.01 | S. cerevisiae deletion strains, locus YHR079C, strain IRE1 (second series), hits give low values 1.01 | S. cerevisiae deletion strains, locus YHR094C, strain hxt1, hits give low values 1.01 | S. cerevisiae deletion strains, locus YHR129C, strain ARP1, hits give low values 1.01 | S. cerevisiae deletion strains, locus YHR200W, strain rpn10, hits give low values 1.01 | S. cerevisiae deletion strains, locus YIL066C, strain RNR3, hits give low values 1 | S. cerevisiae deletion strains, locus YIL073C, strain SPO22, hits give low values 1.07 | S. cerevisiae deletion strains, locus YIL125W, strain kgd1, hits give low values 1.02 | S. cerevisiae deletion strains, locus YIR030C, strain dcg1, hits give low values 1.01 | S. cerevisiae deletion strains, locus YJL095W, strain BCK1, hits give low values 1.02 | S. cerevisiae deletion strains, locus YJL134W, strain LCB3, hits give low values 1 | S. cerevisiae deletion strains, locus YJL168C, strain set2, hits give low values 1 | S. cerevisiae deletion strains, locus YJL187C, strain SWE1 (second series), hits give low values 1.01 | S. cerevisiae deletion strains, locus YJR043C, strain POL32, hits give low values 1.02 | S. cerevisiae deletion strains, locus YJR075W, strain HOC1, hits give low values 1.02 | S. cerevisiae deletion strains, locus YKL009W, strain mrt4, hits give low values 1.03 | S. cerevisiae deletion strains, locus YKL068W, hits give low values 1.01 | S. cerevisiae deletion strains, locus YKL085W, strain MDH1 (second series), hits give low values 1.01 | S. cerevisiae deletion strains, locus YKL085W, strain MDH1, hits give low values 1.01 | S. cerevisiae deletion strains, locus YKL190W, strain CNB1, hits give low values 1.01 | S. cerevisiae deletion strains, locus YKR001C, strain vps1, hits give low values 1.04 | S. cerevisiae deletion strains, locus YLR039C, strain RIC1, hits give low values 1.07 | S. cerevisiae deletion strains, locus YLR058C, strain SHM2, hits give low values 1.01 | S. cerevisiae deletion strains, locus YLR102C, strain apc9, hits give low values 1.01 | S. cerevisiae deletion strains, locus YLR262C, strain YPT6, hits give low values 1.07 | S. cerevisiae deletion strains, locus YLR268W, strain sec22, hits give low values 1.01 | S. cerevisiae deletion strains, locus YLR330W, strain CHS5, hits give low values 1.01 | S. cerevisiae deletion strains, locus YLR342W, strain FKS1 (second series), hits give low values 1.01 | S. cerevisiae deletion strains, locus YLR371W, strain rom2, hits give low values 1.01 | S. cerevisiae deletion strains, locus YLR418C, strain cdc73, hits give low values 1.01 | S. cerevisiae deletion strains, locus YML016C, strain PPZ1, hits give low values 1.01 | S. cerevisiae deletion strains, locus YML032C, strain rad52, hits give low values 1.04 | S. cerevisiae deletion strains, locus YML124C, strain tub3, hits give low values 1.02 | S. cerevisiae deletion strains, locus YMR078C, strain ctf18, hits give low values 1.02 | S. cerevisiae deletion strains, locus YMR223W, strain ubp8, hits give low values 1.02 | S. cerevisiae deletion strains, locus YMR263W, strain SAP30, hits give low values 1.01 | S. cerevisiae deletion strains, locus YMR307W, strain GAS1, hits give low values 1.03 | S. cerevisiae deletion strains, locus YNL067W, strain RPL9B, hits give low values 1.01 | S. cerevisiae deletion strains, locus YNL128W, strain TEP1, hits give low values 1.01 | S. cerevisiae deletion strains, locus YNL153C, strain GIM3, hits give low values 1.01 | S. cerevisiae deletion strains, locus YNL233W, strain BNI4, hits give low values 1 | S. cerevisiae deletion strains, locus YNL250W, strain rad50, hits give low values 1.01 | S. cerevisiae deletion strains, locus YNL271C, strain bni1, hits give low values 1.01 | S. cerevisiae deletion strains, locus YNL298W, strain CLA4, hits give low values 1.02 | S. cerevisiae deletion strains, locus YNL307C, strain MCK1, hits give low values 1.01 | S. cerevisiae deletion strains, locus YNL322C, strain KRE1, hits give low values 1.01 | S. cerevisiae deletion strains, locus YNR052C, strain pop2, hits give low values 1.02 | S. cerevisiae deletion strains, locus YOL006C, strain TOP1, hits give low values 1.09 | S. cerevisiae deletion strains, locus YOL012C, strain htz1 1.25 | S. cerevisiae deletion strains, locus YOL147C, strain pex11, hits give low values 1.01 | S. cerevisiae deletion strains, locus YOR061W, strain CKA2, hits give low values 1.01 | S. cerevisiae deletion strains, locus YOR069W, strain VPS5, hits give low values 1 | S. cerevisiae deletion strains, locus YOR136W, strain idh2, hits give low values 1.02 | S. cerevisiae deletion strains, locus YOR144C, strain elg1, hits give low values 1.02 | S. cerevisiae deletion strains, locus YOR184W, strain ser1, hits give low values 1.03 | S. cerevisiae deletion strains, locus YOR316C, strain cot1, hits give low values 1.02 | S. cerevisiae deletion strains, locus YPL055C, strain LGE1, hits give low values 1.02 | S. cerevisiae deletion strains, locus YPL241C, strain CIN2, hits give low values 1 | S. cerevisiae deletion strains, locus YPR119W, strain clb2, hits give low values 1.01 | S. cerevisiae deletion strains, locus YPR141C, strain kar3, hits give low values 1.03 | S. cerevisiae deletion strains, locus YPR163C, strain tif3, hits give low values 1.02 | S. cerevisiae deletion strains, locus YPR167C, strain met16, hits give low values 1.02 | S. cerevisiae deletion strains, strain wtn01, hits give low values 1.01 | S. cerevisiae strains, strain wild type, hits give low values 0.999
